# Source: PubChem BioAssay (National Center for Advancing Translational Sciences (NCATS))
# FLuc counter – qHTS profiling assay for firefly luciferase inhibitor/activator using purifed enzyme and Km concentrations of substrates (counterscreen for miR-21 project); purified FLuc, Km substrates, luminescence inhibition; Potency, µM (doses to about 57.5 µM), without a hit: top-dose activity change, negative = inhibition, most hits filed as inhibitors; hit rate 6.9% among 360,000; AID 588342, 2011;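 further: plate controls were vehicle for no effect and reference inhibitor for full effect; nearly all actives have a fitted effect of over 55% in size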
# Target sequence (P08659 whole entry, looked up): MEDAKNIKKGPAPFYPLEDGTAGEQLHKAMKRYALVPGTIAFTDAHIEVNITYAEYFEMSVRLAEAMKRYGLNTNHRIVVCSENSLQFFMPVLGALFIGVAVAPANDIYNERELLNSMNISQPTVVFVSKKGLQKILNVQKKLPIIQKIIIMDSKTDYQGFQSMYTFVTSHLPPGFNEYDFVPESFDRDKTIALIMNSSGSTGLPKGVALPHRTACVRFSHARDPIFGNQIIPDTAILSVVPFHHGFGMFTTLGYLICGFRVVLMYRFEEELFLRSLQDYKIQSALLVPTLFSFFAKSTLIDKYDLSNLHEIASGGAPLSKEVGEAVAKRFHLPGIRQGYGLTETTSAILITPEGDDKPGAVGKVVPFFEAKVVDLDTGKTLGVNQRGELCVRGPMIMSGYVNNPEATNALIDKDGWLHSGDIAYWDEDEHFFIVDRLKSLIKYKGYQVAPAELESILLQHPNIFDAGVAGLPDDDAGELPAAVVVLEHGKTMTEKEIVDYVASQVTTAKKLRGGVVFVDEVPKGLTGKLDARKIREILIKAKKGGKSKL
#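 Purified P. pyralis luciferase, 10 nM final, with Km-level 10 uM D-luciferin and 10 uM ATP in 50 mM Tris acetate pH 7.5, 10 mM Mg acetate, 0.01% Tween-20, 0.05% BSA; 6-point qHTS titration about 60 µM downward; luminescence read.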
# SMN2 splice up – qHTS Assay for Enhancers of SMN2 Splice Variant Expression | hit rate 2.8% among 210,000 | HEK293 SMN2-luciferase splicing reporter, luminescence, 30-36 h | Potency, µM (doses to about 46.1 µM), without a hit: at the highest dose activity change, positive = activation, most hits filed as activators; further: % of control where 0% means no effect; nearly all actives have a fitted effect of over 55% in size
#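 HEK293 cells carry an SMN2 minigene-luciferase reporter in which exon 7 inclusion puts luciferase in frame. Cells were seeded at 2000 cells/well, attached for 10-12 hours, then exposed to compounds for 30-36 hours at 37C before ONE-Glo luminescence.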
# Rab9 promoter act – qHTS Assay for Rab9 Promoter Activators | hit rate 2.8% among 320,000 | Huh7 Rab9 promoter-luciferase reporter, luminescence, 24 h | Potency, µM (highest dose often 9.22 µM), inactives show at the highest dose activation, negative = inhibition, usual class: activators; further: % of control where 0% means no effect; nearly all actives have a fitted effect of over 60% in size
#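 Quantitative HTS format; Huh7 Rab9-luciferase reporter cells (1500/well) receive compound 2 h post-plating, incubate 24 h at 37 °C, then get luciferase reagent for 10 min before luminescence reading.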
# ELG1 genotoxic – qHTS screen for small molecules that induce genotoxicity in human embryonic kidney (HEK293T) cells expressing luciferase-tagged ELG1 | HEK293T ELG1-luciferase reporter, luminescence, 16 h | Potency, µM (series often up to 46 µM), for the others: at the top dose activity change, positive = activation, actives largely listed as activators | hit rate 1.3% among 330,000 | AID 504466, 2011; further: % of control where 0% means no effect; nearly all actives have a fitted effect of over 60% in size
#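 HEK293T cells expressing luciferase-tagged ELG1 were treated with compound or DMSO for 16 hr at 37°C. Luciferase activity was then read after 30 min with ONE-Glo at room temperature; rising signal flags genetic stress.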
# NPC1 prom act – qHTS Assay for NPC1 Promoter Activators. AID 485313, 2010. Huh7 NPC1 promoter luciferase reporter, 24 h. Potency, µM (top dose mostly 9.22 µM), without a hit: top-dose activation, actives largely listed as activators. hit rate 2.4% among 320,000; further: % of control where 0% means no effect; nearly all actives have a fitted effect of over 60% in size
#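 NPC1 promoter–luciferase Huh7 cells; 24 h compound; luminescence.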
# Active calls of the source: *; u = inconclusive; x = not tested or not shown. Compounds with a hit are over-represented: about 7.4% of the library has one in this group of screens. The call rests on the fitted dose curve; in most records, active means well fitted curve in the direction sought with a large enough effect; inconclusive means small, poorly fitted or top-dose-only effect, or another doubt; inactive means no such curve, though single readings can be large; an effect the other way counts as inactive or inconclusive. Potency means the concentration at half of the fitted maximal effect.
SMILES,FLuc counter,SMN2 splice up,Rab9 promoter act,ELG1 genotoxic,NPC1 prom act
COc1ccc(CCN2C(=O)CN(C3CCCCCC3)C(=O)C2c2ccc(OC(C)C)c(OC)c2)cc1OC (stereo not drawn),1%,x,x,x,x
COc1ccc(C(C)(C)C)cc1NC(=O)CCc1c(C)noc1C,x,x,0%,-1%,-4%
COc1ccc(-c2ccc(CNCCCSc3nnnn3C)o2)cc1Cl,-1%,x,x,x,x
O=C(NC1CCCCC1)C1CCN(C(=O)c2ccc(Cl)cc2)CC1,-1%,x,0%,-1%,-4%
O=C(/C=C/c1ccco1)c1ccc(O)cc1,13µM*,6%,u,u,13%
Cc1ccc(C)c(N=Nc2ccc(O)c3ncccc23)c1,11µM*,-96%,8%,u,u
Cc1c(C(=O)OCC(=O)N2C(C)CCCC2C)oc2ccccc12 (stereo not drawn),17µM*,x,u,u,u
O=C(NCc1cccs1)Nc1ccc2c(c1)OCO2,17µM*,14µM*,3.5µM*,u,u
O=c1cc(-c2ccccc2)[nH]n1-c1nc2ccccc2s1,17µM*,-1%,8%,8%,12%
Cc1ccc(NC(=O)CSc2nnc(-c3cccnc3)o2)c(C)c1,3%,x,-1%,u,-3%
Cc1ccccc1N1CC(c2nnc(NC(=O)c3ccco3)s2)CC1=O (stereo not drawn),-18%,x,x,x,x
Cc1ccc(C(=O)c2cn(Cc3cccc(F)c3)c3nc(C)ccc3c2=O)cc1,4%,-14%,x,x,x
O=C(/C=C/c1ccco1)Nc1nnc(-c2ccco2)s1,0%,x,20%,5%,0%
C=C1C(CCl)(CCl)C2(Cl)C(Cl)C(Cl)C1(Cl)C2(Cl)Cl (stereo not drawn),x,-5%,x,x,x
O=C(Nc1ccc(Cc2ccncc2)cc1)c1cccs1,u,-12%,16%,2%,15%
Nc1nnc(-c2cccnc2)s1,1%,u,2%,5%,0%
O=C(COc1ccccc1Cl)Nc1cccc(S(=O)(=O)N2CCCC2)c1,19µM*,x,-2%,-1%,-7%
COc1ccc(CCNC(=O)Cc2c(C)c3c(cc(C)c4c(C)coc43)oc2=O)cc1,-1%,10%,x,x,x
COc1ccccc1N1CCN(c2ccc(-c3ccccc3)nn2)CC1,0.76µM*,u,0.28µM*,u,u
COc1ccccc1N1CCN(C(=O)CSc2n[nH]c(-c3ccccc3Cl)n2)CC1,-16%,x,x,x,x
Cc1ccc(-n2cc(CNCCCn3ccnc3C)c(-c3ccc(F)cc3)n2)cc1,24µM*,x,-4%,1%,-2%
O=C(COc1ccccc1Cl)Nc1cccnc1,19µM*,x,u,u,u
CS(=O)(=O)c1ccc2nc(NC(=O)c3cccc([N+](=O)[O-])c3)sc2c1,1.7µM*,x,1.3µM*,u,1.6µM*
Cc1cc(N/N=C/c2ccc(O)cc2O)nc(N2CCOCC2)n1,7.6µM*,x,-4%,4%,-3%
Cc1ccn2c(Nc3ccccc3C)c(-c3ccncc3)nc2c1,u,18µM*,-10%,2%,-3%
OCC1CCCN(C(=S)NCCc2ccccc2)C1 (stereo not drawn),17µM*,u,u,u,3.2µM*
O=C(O)c1ccc(N/N=C/c2cc3c(cc2[N+](=O)[O-])OCO3)cc1,u,-26%,6%,-20%,-2%
COc1cc2c(cc1OC)C(c1ccc(-c3cc(Cl)ccc3Cl)o1)=NCC2,1%,-15%,-24%,-26%,-2%
CCC(=O)Nc1cccc(NC(=S)NC(=O)c2cccs2)c1,6µM*,28µM*,u,u,u
O=C(N/N=C/c1cc(Br)cc(Br)c1O)c1ccncc1,-18%,-41%,-28%,u,-32%
